Screening results: PubChem BioAssay, National Center for Advancing Translational Sciences (NCATS)
Nrf2 block: Nrf2 qHTS screen for inhibitors | A549 ARE-Fluc reporter, luciferase luminescence, 18-24 h | actives 2.1% (n = 360,000) | Potency, µM (series often up to 46 µM), for inactives: at the top dose activity change, negative = inhibition, actives largely listed as inhibitors; note: potency is the fitted concentration of half-maximal effect; % is set by controls: 0 for no effect and ±100 for the full control effect; nearly all actives have a fitted effect of over 60% in size
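Two sequential reads on A549 ARE_Fluc cells exposed to compound for 18-24 h: a CellTiter-Fluor fluorescence read for viability, then a luciferase luminescence read for Nrf2/ARE activity.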
Nrf2 activator: qHTS of Nrf2 Activators. AID 624171, 2012. Potency, µM (highest dose often 46.1 µM), for the others: at the highest dose activation, usual class: activators. actives 0.31% (n = 410,000). AREc32 ARE-luciferase reporter (MCF7-derived line), luminescence, 24 h; note: potency is the fitted concentration of half-maximal effect; % of control where 0% means no effect; nearly all actives have a fitted effect of over 65% in size
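Cells of the AREc32 ARE-luciferase line are plated in OPTI-MEM containing 5% FBS and left overnight at 37 deg C. Compounds are pinned in, incubation continues 24 hr, and firefly luciferase signal is then measured.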
IDH1 R132H inh: qHTS for Inhibitors of mutant isocitrate dehydrogenase 1 (IDH1): qHTS | actives 0.093% (n = 390,000) | AID 602179, 2012 | Potency, µM (top dose mostly 76.6 µM), inactives show at the highest dose activity change, negative = inhibition, actives largely listed as inhibitors | Isocitrate dehydrogenase [NADP] cytoplasmic (Homo sapiens), O75874 | IDH1-R132H enzyme, NADPH consumption, diaphorase/resazurin fluorescence; note: potency is the fitted concentration of half-maximal effect; % is set by controls: 0 for no effect and ±100 for the full control effect; nearly all actives have a fitted effect of over 65% in size
Target sequence (O75874 whole entry R132H, stated change not applied): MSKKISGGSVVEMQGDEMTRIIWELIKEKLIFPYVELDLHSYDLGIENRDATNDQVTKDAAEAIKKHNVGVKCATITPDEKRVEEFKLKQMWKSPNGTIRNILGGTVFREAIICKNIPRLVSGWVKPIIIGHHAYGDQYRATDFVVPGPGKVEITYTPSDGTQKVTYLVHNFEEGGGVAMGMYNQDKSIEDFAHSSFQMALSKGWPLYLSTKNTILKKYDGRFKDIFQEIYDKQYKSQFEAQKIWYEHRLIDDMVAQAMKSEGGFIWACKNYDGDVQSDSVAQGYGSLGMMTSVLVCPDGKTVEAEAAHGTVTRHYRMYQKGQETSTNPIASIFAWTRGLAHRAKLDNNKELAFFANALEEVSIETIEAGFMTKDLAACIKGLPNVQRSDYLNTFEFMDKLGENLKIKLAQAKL
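IDH1-R132H (0.5 ug/mL) preincubated 30 min with compound, then NADPH (0.016 mM) and alpha-KG (2 mM) added; 80 min at RT, pH 7.5. Remaining NADPH coupled via diaphorase/resazurin to fluorescence (540/590 nm); concentration-response curves normalized to no-enzyme control.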
LDHA inh: qHTS assay for inhibitors of human lactate dehydrogenase. activity change, % (values are at about 110 or 230 µM). purified LDHA, NADH/diaphorase-resazurin fluorescence; active compounds read low. actives 0.15% (n = 480,000); in the data active = activity change below about -30%; inconclusive = mostly about -25% to -30%;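 note: plate controls were DMSO wells for no effect and wells without enzyme for full effect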
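Resorufin fluorescence (ex540/em590), read at 0 and 20 min after diaphorase/resazurin addition, reports the NADH left after a 5 min room-temperature reaction of 2 nM human LDH5 with 0.06 mM NADH and 0.2 mM pyruvate.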
A549 viability: Nrf2 qHTS screen for inhibitors: counterscreen for cytotoxicity; actives 0.16% (n = 390,000); Potency, µM (doses to about 46 µM), for the others: at the highest dose activity change, negative = cytotoxicity, most hits filed as inhibitors; A549 ARE-Fluc cells, CellTiter-Fluor viability, 18-24 h; AID 504648, 2011; note: potency is the fitted concentration of half-maximal effect; % is set by controls: 0 for no effect and ±100 for the full control effect
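Cytotoxicity counterscreen: CellTiter-Fluor fluorescence was measured in A549 ARE_Fluc cells after 18-24 h of compound exposure in a concentration series. The subsequent BugLite luminescent read reports ARE-luciferase activity.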
12-LOX inh: Primary qHTS assay for inhibitors of human arachidonate 12S-lipoxygenase (ALOX12): Round 2 | Potency, µM (titrated, usually from 108 µM), without a hit: at the top dose activity change, negative = inhibition, usual class: inhibitors | purified 12hLO, xylenol orange hydroperoxide absorbance | Polyunsaturated fatty acid lipoxygenase ALOX12 (Homo sapiens), P18054 | AID 1671190, 2021 | actives 1.1% (n = 580,000); note: potency is the fitted concentration of half-maximal effect; % is set by controls: 0 for no effect and ±100 for the full control effect
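Purified human 12hLO at 150 nM in 25 mM Hepes, 0.01% Triton X-100, pH 7.0, preincubated 15 min at room temperature with compound. Reaction started with 40 uM arachidonic acid, 30 min at room temperature. Hydroperoxide measured by Fe-xylenol orange, 573/405 nm absorbance ratio.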
Active calls of the source: *; [ ] = remark or other dose. The list is not random: actives were taken first. Their share in the collection is about 2.7%. Unless noted, calls come from the whole dose curve; as a rule, active = well fitted curve in the direction sought with a large enough effect; inconclusive = small, poorly fitted or top-dose-only effect, or another doubt; inactive = no such curve, though single readings can be large; an effect the other way counts as inactive or inconclusive.

`Cc1c(Cl)cccc1NC(=S)NCCC(c1ccccc1)c1ccccc1` gave Nrf2 block inconclusive, Nrf2 activator 0%, IDH1 R132H inh 7%, LDHA inh -2, A549 viability -22% and 12-LOX inh 25µM*.
For COC(=O)[C@@H]1Cc2c([nH]c3ccccc23)C(C)(C)N1C(=O)CCl the results were Nrf2 block -14%, Nrf2 activator 10µM*, IDH1 R132H inh 1%, LDHA inh -2, A549 viability -7% and 12-LOX inh inconclusive.
`COc1ccc(-c2noc(CC3CCN(C(=O)c4cc(OC)cc(OC)c4)CC3)n2)cc1` gave 12-LOX inh 31%.
O=C1COc2ccc(C(=O)COC(=O)/C=C/c3ccco3)cc2N1 was read as Nrf2 block 4%, Nrf2 activator 2.2µM*, IDH1 R132H inh 3%, LDHA inh -8 and A549 viability -6%.
For Cn1c(CCc2cccc(NC(=O)c3ccc(C#N)cc3)c2)nc2ccccc21 the results were LDHA inh 17 and 12-LOX inh 47%.
Screening COc1ccc(NC(=O)c2cc(-c3cccs3)on2)c(OC)c1 returned Nrf2 block 4%, Nrf2 activator 1.3µM*, IDH1 R132H inh -15%, LDHA inh -12, A549 viability 8% and 12-LOX inh -16%.
Screening O[C@@H]1CO[C@H]2[C@@H]1OC[C@@H]2n1nnnc1SC1CCCC1 returned 12-LOX inh 63µM*.
Screening Cc1cc(C)cc(NC(=S)Nc2ccc(Cl)c(Cl)c2)c1 returned Nrf2 block inconclusive, Nrf2 activator 1%, IDH1 R132H inh 4%, LDHA inh -5, A549 viability -17% and 12-LOX inh 40µM*.
`Cc1nc(N2CCN(C(=O)c3ccc(F)c(Cl)c3)CC2)cc(C(F)(F)F)n1` gave 12-LOX inh 34%.
COc1ccc(NC(=O)c2ccc(-c3csc(C)n3)cc2)cc1 was read as Nrf2 block 21µM*, Nrf2 activator 0%, IDH1 R132H inh -1%, LDHA inh -3, A549 viability -18% and 12-LOX inh -3%.
`CCOc1ccc(N(C)S(=O)(=O)c2ccc(C)c(C(=O)NCCc3ccc(OC)cc3)c2)cc1` gave Nrf2 block inconclusive, Nrf2 activator 2%, IDH1 R132H inh 1%, LDHA inh 0, A549 viability -1% and 12-LOX inh 2%.
Screening CSc1ccc(/C=N/NC(=O)CNc2cccc3ccccc23)cc1 returned Nrf2 block -18%, Nrf2 activator 3%, IDH1 R132H inh 1%, LDHA inh 16, A549 viability -4% and 12-LOX inh -3%.
COc1cccc(-c2nc(SCC(=O)NC3CCCC3)c(-c3ccc(F)cc3)[nH]2)c1 was read as Nrf2 block 18µM*, Nrf2 activator 0%, IDH1 R132H inh 1%, LDHA inh -4, A549 viability inconclusive and 12-LOX inh -6%.
Screening COc1ccc2c(c1)[nH]c1c(N3CCN(Cc4ccc5c(c4)OCO5)CC3)ncnc12 returned Nrf2 block 13µM*, Nrf2 activator 0%, IDH1 R132H inh 4%, LDHA inh -6, A549 viability -6% and 12-LOX inh -4%.
`COc1cc(/C=C/c2nc3ccccc3s2)cc(OC)c1OC` gave LDHA inh 1 and 12-LOX inh -11%.
`CC(=O)NC(CC(=O)Nc1nc(-c2ccc(N(C)S(C)(=O)=O)cc2)cs1)c1ccccc1` (centres undefined) gave Nrf2 block 21µM*, Nrf2 activator 4%, IDH1 R132H inh 7%, LDHA inh -4, A549 viability -24% and 12-LOX inh inconclusive.
For O=C(NCC(F)(F)F)c1cc(C2CC2)nc2onc(C3CCCN3)c12 (centres undefined) the results were 12-LOX inh -14%[6.33 µM].
For CCC(C)NC(=O)Nc1ccc(-c2noc(-c3ccncc3)n2)cc1 (centres undefined) the results were LDHA inh 1 and 12-LOX inh 0%.
Screening Oc1ccc2ccccc2c1CNc1ccc(Br)cn1 returned Nrf2 block 23%, Nrf2 activator inconclusive, IDH1 R132H inh -1%, LDHA inh 4, A549 viability 3% and 12-LOX inh -4%.
`Cc1cc(N/C=C/C(=O)c2ccccc2)ccc1Br` gave Nrf2 block inconclusive, Nrf2 activator 5.6µM*, IDH1 R132H inh 5%, LDHA inh -1, A549 viability -4% and 12-LOX inh 49%.
For Cc1ccc(C)c(C(=O)N2CCC3(CC2)N(C)C(=O)CS3(=O)=O)c1 the results were 12-LOX inh 33%.
CCn1c(C)nc2cc(C(=O)NNS(=O)(=O)c3ccccc3F)ccc21 was read as Nrf2 block 21%, Nrf2 activator 0%, IDH1 R132H inh 6%, LDHA inh -3, A549 viability -3% and 12-LOX inh 4.5µM*.
`Cc1ccc(S(=O)(=O)CC(=O)c2cccc(-c3ccc(I)cc3)c2)cc1` gave LDHA inh 2 and 12-LOX inh 10%.
Screening COc1ccc(-c2nn3c(c2C)NC(=O)CC3C(=O)Nc2ccc(C)cc2)cc1 (centres undefined) returned LDHA inh 8 and 12-LOX inh -13%.
CC1(C)CC(=O)C(N=Nc2cccc([N+](=O)[O-])c2)=C(O)C1 was read as Nrf2 block -11%, Nrf2 activator 25%, IDH1 R132H inh 4%, LDHA inh -4, A549 viability -12% and 12-LOX inh inconclusive.
For CN1C(=O)COC[C@@H]1[C@H](O)c1ccc(NC(=O)c2ccc(C(F)(F)F)cc2)cc1 the results were 12-LOX inh 2%[176 µM].
Screening COc1ccccc1N=Nc1nc(-c2ccccc2)c(-c2ccccc2)[nH]1 returned Nrf2 block 18µM*, Nrf2 activator 4%, IDH1 R132H inh 0%, LDHA inh 2, A549 viability inconclusive and 12-LOX inh -18%.
For O=C(CCl)Nc1nc(-c2ccco2)c(-c2ccco2)s1 the results were Nrf2 block -4%, Nrf2 activator 11µM*, IDH1 R132H inh inconclusive, LDHA inh 6, A549 viability -4% and 12-LOX inh inconclusive.
